Test results as given in PubChem BioAssay AID1259416 (Broad Institute, 2018).
Values joined by “and” are separate entries in the source; they are usually repeats but may differ in a detail not shown here. Identical values can stand only once. Hit rate of the full screen: of about 69,000 compounds, about 2,600 (3.8%) were called active. What follows is part of a selection rich in actives, with near analogues and random picks from the rest. Values without a mark were called inactive. No stated cut-off is given here; in the data, active means activity change below about -70% (passing the limit was not always enough); inconclusive means no clear call, values can overlap the other calls.

Test: T. gondii growth inhibition with IFN-gamma, primary screen, cell-based (AID 1259416);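 further: host cells are HeLa cells infected with Toxoplasma gondii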
Conditions: Toxoplasma gondii growth in IFN-gamma-treated host cells; active compounds read low; concentration not given here

| Compound | activity change, negative = inhibition |
| --- | --- |
| Cc1c(C(=O)N2CCC3(CC2)CC(O)(c2nccs2)CO3)oc2ccccc12 (centres undefined) | -14.2% |
| Cc1cccc(Cl)c1NC(=O)N1CCN(CC(C)C)C(=O)C1C (centres undefined) | -2.03% |
| Cn1cc(-c2ccncc2)c(-c2ccc(OCc3ccc4ccccc4n3)cc2)n1 | -77.6% (active) |
| CN(C)C(=O)CN1CC2CN(Cc3ccncc3)CCC2(c2ccccc2)C1 (centres undefined) | -2.67% |
| O=C(Cn1c(=O)cc(C(=O)N2CCCCC2)c2ccccc21)NC1CCCC1 | 11.6% |
| O=C(Cc1ccccn1)N1[C@@H]2CNc3ccccc3[C@@H]2[C@@H]1CO | 1.07% |
| Cc1ccccc1-c1nc(Cn2nnc(C(=O)Nc3c(C)cccc3C)c2C)c(C)o1 | -38.6% |
| O=S(=O)(c1ccc(F)c(F)c1)N1CCC2(CC1)Nc1ccc(Cl)cc1-n1cccc12 | 17.6% |
| c1ccc2c(-c3noc4c3CN(CC3CCCO3)CC4)cccc2c1 (centres undefined) | -4.04% |
| COc1cc(CCC(C)NC(=O)c2ccc(C)cc2)ccc1OC(=O)c1ccc(C)cc1 (centres undefined) | -12.5% |
| Cc1nn(C)c(C)c1CCC(=O)N[C@H]1CCC(=O)NC1c1cccnc1 (some centres undefined) | 85.1% |
| CC(=O)Nc1ccc(NS(=O)(=O)c2ccc3oc(=O)ccc3c2)cc1 | 137% |
| CCOC(=O)N1CCC(NCc2ccccc2-n2ccnc2C)CC1 | 4.98% |
| CN1C(=O)c2cc(NC(=O)c3ccc4c(c3)OCO4)ccc2OC[C@@H]2O[C@H](CC(=O)O)CC[C@H]21 | 8.45% |
| CN(C)C(=O)NC[C@H]1CCC[C@]2(CCN(Cc3nccs3)C2)O1 | -40.2% |
| CCCCCCCCCc1ccc(OCCOCCOCCOCCOCCOCCOCCOCCOCCO)cc1 | -80.7% (active) |
| CC(C)c1cc(C2CCN(C(=O)Cc3c[nH]c4ccccc34)CC2)[nH]n1 | 5.9% |
| Cn1ccnc1-c1c(-c2ccccc2)ncn1CC(O)Cc1ccccc1 (centres undefined) | -0.253% |
| CCOc1cccc(C2c3[nH]c4ccccc4c3CCN2C(=O)c2ccccc2)c1 (centres undefined) | -34.3% |
| N#C[C@H]1N[C@H](CO)[C@H]1c1ccc(-c2cccc(F)c2)cc1 | 17.8% |
| CC(C)Oc1cccc(-c2csc(C(N)=O)c2)c1 | 65.6% |
| CCc1[nH]c2c(CNS(=O)(=O)N(C)C)cc(C)cc2c1C | -4.66% |
| C[C@@H]1CCCCO[C@H](CN(C)C(=O)Nc2ccccc2)[C@H](C)CN([C@H](C)CO)C(=O)c2cc(NC(=O)Nc3ccccc3)ccc2O1 | 72.5% |

| Compound | activity change, negative = inhibition |
| --- | --- |
| COCCN(Cc1cccs1)C(=O)c1ccncc1Cl | 3.28% |
| Cc1ccc(C)c(-c2coc(-c3ccc(NC(=O)Cc4cccs4)cc3)n2)c1 | 7.55% |
| N#C/C(=C\c1ccc(O)c(O)c1)C(=O)NCc1ccccc1 | 5.59% |
| O=C(NC1CCCCC1)c1nc(Nc2ccccc2)c2ccccc2n1 | -55.7% |
| COc1ccccc1NC(=O)c1nnn(Cc2nc(-c3ccc(C)cc3)oc2C)c1C | -82.9% (active) |
| COc1cccc(CNC(=O)Nc2ccc(-c3nc(-c4cc(C)ccc4C)co3)cc2)c1 | -13% |
| Cc1cccnc1CN(C)C(=O)c1cc(CN2CCC(Cc3ccccc3)CC2)on1 | 9.1% |
| O=C(NC1CC1)c1cc2n(n1)CCN(C(=O)CCn1nnc3ccccc31)C2 | -45.8% |
| C[C@@H]1CN([C@H](C)CO)C(=O)c2cccc(NC(=O)c3ccc(-c4nccs4)cc3)c2O[C@@H]1CN(C)C(=O)Nc1ccc(C(F)(F)F)cc1 | -77.7% (active) |
| CCCCCC(O)c1cccc(OCc2ccc3ccccc3n2)c1 (centres undefined) | 74.5% and 28.6% |
| COc1cc(CN(C)Cc2ncccc2C)cc(OC)c1 | -4.74% |
| Cc1cccc(C2c3[nH]c4ccccc4c3CCN2C(=O)c2ccccc2C)c1 (centres undefined) | -84.7% (active) |
| O=C(O)c1ccc(NC(=S)NCc2cccs2)cc1 | 33.4% |
| COCC(=O)Nc1ccc(-c2nc(-c3cc(C)ccc3C)co2)cc1 | 11.3% |
| CCCN1CCN(C(=O)c2nc(-c3cccc(F)c3)n3c2CCCCC3)CC1 | 3.76% |
| Clc1ccc(C(Cn2ccnc2)OCc2ccsc2Cl)c(Cl)c1 (centres undefined) | -59.6% and 3.6% |
| C[C@@H](O)C#Cc1ccc([C@H]2[C@@H](CO)N3CCCCN(CC4CC4)C[C@@H]23)cc1 | -5.07% |
| COc1ccc(CCCOC(Cn2ccnc2)c2ccc(OC)cc2)cc1 (centres undefined) | -83.3% (active) |
| O=C(Nc1cccc(N2CCCCS2(=O)=O)c1)c1ccc(-n2cccn2)nc1 | 6.32% |
| O=C(CSc1nc2ccc(N3C(=O)c4ccccc4C3=O)cc2s1)N1CCOCC1 | 1.26% |
| Cc1noc(C)c1S(=O)(=O)N(C)C[C@@H]1OCCCC[C@H](C)Oc2ccc(NC(=O)CCC(F)(F)F)cc2C(=O)N([C@H](C)CO)C[C@H]1C | 94.9% |
| CO[C@@H]1CCN(C(=O)c2ccnn2C)[C@H]2CN(CC3CC3)C[C@@H]12 | 33.7% |
| Nc1cc(N2C[C@H]3CC=CC[C@H]3C2)nc(N2CCOCC2)n1 | 14.9% |

| Compound | activity change, negative = inhibition |
| --- | --- |
| O=C(Cn1ncc2c(N3CCN(c4ccccn4)CC3)ncnc21)Nc1cc(F)ccc1F | -34% |
| Cc1noc2nc(C3CCCN(C(=O)CCc4ccccc4)C3)cc(C(F)F)c12 (centres undefined) | -93.3% (active) |
| O=C(Nc1ccc(F)cc1F)c1c(O)c2ccccc2n(-c2ccccc2)c1=O | 24% |
| O=S(=O)(NC[C@H]1[C@H](c2ccccc2)[C@H](CO)N1CC1CC1)c1ccccc1 | 14.7% |
| CCCc1ccc(N2C(=O)C3CCC(C)CC3C2=O)cc1 (centres undefined) | 7.51% |
| CC1(C)[C@]2(C(=O)NCCCc3nc4ccccc4o3)CC[C@@]1(C)OC2=O | 4.16% |
| CN(CCCC1CCCO1)Cc1ncc[nH]1 (centres undefined) | -1.64% |
| Cn1ccnc1-c1ccc(N2CCCC(OCc3cccnc3)C2)nn1 (centres undefined) | -19% |
| Cc1ccsc1C(=O)N1CCC2(C1)CN(c1cccc(F)c1)C(=O)CN2C (centres undefined) | -102% (active) |
| Cc1ccc(-c2ccccc2-n2cnnc2)o1 | -6.57% |
| COc1ccccc1CN1[C@@H]2CNC[C@H]1C2c1ccc(-c2cccc(C#N)c2)cc1 (some centres undefined) | -25.9% and -32% |
| O=C(c1cc(COc2c(F)cccc2F)on1)N1CCCC1c1ccco1 (centres undefined) | 1.77% |
| O=C(CCc1nc(-c2ccccn2)no1)N1CCC(CCc2ccccc2F)CC1 | 18.8% |
| Cc1cc(C(=O)N2CCC3(CC2)CNC(=O)O3)c2ccc(F)cc2n1 | 0.544% |
| COc1ccc(-c2noc(-c3c(O)c4ccccc4n(C)c3=O)n2)cc1F | 31.1% |
| CCC(C)N(Cc1ccncc1)C(=O)Cc1nc(C)sc1C (centres undefined) | 46% |
| C[C@@H]1CN([C@H](C)CO)C(=O)c2cc(NC(=O)NC3CCCCC3)ccc2O[C@@H](C)CCCCO[C@H]1CN(C)S(C)(=O)=O | -35.8% |
| Brc1ccc(CSc2cccc3cccnc23)cc1 | -110% (active) |
| CCOC(=O)CCSc1nnc(CNc2cccc(Cl)c2)n1CCc1ccccc1 | 19.4% |
| Cc1cccc(C)c1-c1c(-c2ccccc2)ncn1CCCCN | -13.6% |
| CCOC(=O)c1nc(N2CCC(c3ccccc3)C2)c2ccccc2n1 (centres undefined) | 11.8% |
| CC1Cc2ccccc2N1C(=O)CN1C(=O)COc2ccc(C(=O)c3cccs3)cc21 (centres undefined) | -43.3% |
| COc1c(C)c2c(c(O)c1C/C=C(\C)CCC(=O)O)C(=O)OC2 | -91.9% (active) |

| Compound | activity change, negative = inhibition |
| --- | --- |
| CCCNc1ncc(-c2nccn2CC2CCOCC2)cn1 | 0.573% |
| CN1CCN([C@H]2CN(Cc3ncc[nH]3)C[C@@H]2O)CC1 | 28% |
| Clc1ccc(-c2noc3c2CN(CCn2cc(Cl)cn2)CC3)cc1 | -72.1% (active) |
| Cc1ccccc1-c1nc2ccc(-n3cnnc3)cc2o1 | -95.3% (active) |
| CN1C(=O)CCc2cc(C(=O)NCc3cccc(Cl)c3)ccc21 | -50% |
| CCOC1C2CCC1N(S(=O)(=O)c1cccc(C)c1)CCO2 (centres undefined) | 16.8% |
| COc1cccc(C2=NN(C(=O)C(C)C)C(O)(C(F)(F)F)C2)c1 (centres undefined) | -0.0765% |
| CCCCN(Cc1ccccc1)C(=O)c1cc2cccnc2n(Cc2ccc(Cl)cc2)c1=O | 28.6% |
| O=C1c2ccccc2C(=O)C1c1ccccc1 | -11.2% and 19.1% |
| CCCCc1c(O)cc(-c2ccccc2)n(Cc2ccccc2)c1=O | -76.1% (active) |
| Cc1ncc(CN2CCC(Oc3cccc(C(=O)NCc4ccccc4)c3)CC2)s1 | -28.1% |
| COc1cccc(-c2nc(C)c(-c3ccc(SCc4cccc5ccccc45)nn3)s2)c1 | -1.38% |
| Cn1c(=O)c2nc(-c3ccc(I)cc3)oc2c2ccccc21 | -20.4% |
| C[C@@H]1CCCCO[C@@H](CN(C)Cc2ccncc2)[C@H](C)CN([C@H](C)CO)C(=O)c2cc(NC(=O)Cc3ccccc3)ccc2O1 | 318% |
| CCn1c(-c2cc(NC(=O)c3ccncc3)n[nH]2)cc2ccccc21 | -91% (active) |
| COc1ccc(OC)c(C(=O)c2ccc(Cl)cc2)c1 | 36.6% |
| Cc1nc(SCc2nc(C(c3ccccc3)c3ccccc3)no2)[nH]c(=O)c1C | -95.3% (active) |
| COc1cccc(-c2nc3c(s2)CN(C(=O)Nc2ccc(C)c(F)c2)CC3)c1 | -89.9% (active) |
| Cc1cc(CNC(=O)c2cccc(C3CCNC3)c2)ccc1F (centres undefined) | -1.39% |
| Cc1ccc(CNC(=O)c2nc(Nc3ccc(C)cc3)c3ccccc3n2)cc1 | 40.8% |
